Test results as given in PubChem BioAssay AID1159580 (chemical genetic matrix, 2015).
Where “and” joins values, the source holds several entries; their conditions need not be identical. Identical values can stand only once. Out of some 5,500 compounds screened, about 2,000 (36%) were called active. Roughly 18% stayed inconclusive and do not appear here. Rule as the data show it: active = normalized growth mostly below about 0.91 (no sharp cut-off); inconclusive = no clear call, values can overlap the other calls; inactive = mostly above about 0.92. The list shows a part of the results.

Assay: chemical genetic growth profiling, strain panel (AID 1159580);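 also: tested at 20 µM; growth read once vehicle control cultures reached saturation at 30 °C; 1 = growth at the plate median or of vehicle wells; lower values mean less growth of the strain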
Settings: S. cerevisiae deletion strains, growth OD
[1] = locus YAL013W, strain DEP1, stronger effect = lower value
[2] = locus YMR307W, strain GAS1, stronger effect = lower value
[3] = locus YNL128W, strain TEP1, stronger effect = lower value

Measured: normalized growth

NO
inactive: [1] 0.994 | locus YAL040C, strain CLN3, stronger effect = lower value 0.946 | locus YCL061C, strain MRC1 (second series), stronger effect = lower value 1.01 | locus YDR363W, strain ESC2, stronger effect = lower value 0.997 | locus YER002W, strain NOP16, stronger effect = lower value 1.01 | locus YGR229C, strain SMI1, stronger effect = lower value 1.1 | locus YJR075W, strain HOC1, stronger effect = lower value 1.02 | locus YMR263W, strain SAP30, stronger effect = lower value 1.01 | [2] 1.02 | [3] 0.998 | locus YNL153C, strain GIM3, stronger effect = lower value 0.988 | locus YNL175C, strain NOP13, stronger effect = lower value 1.01 | locus YNL197C, strain WHI3, stronger effect = lower value 0.976 | locus YNL224C, strain SQS1, stronger effect = lower value 1 | locus YOR083W, strain WHI5 (second series), stronger effect = lower value 0.946 | locus YPL055C, strain LGE1, stronger effect = lower value 1.01 | locus YPL241C, strain CIN2, stronger effect = lower value 1

COC(=O)C[C@H]1C(C)(C)C(=O)[C@@H]2CC3C4=CC(=O)O[C@@H](c5ccoc5)[C@]4(C)CCC3[C@@]1(C)C2=O (stereo not given in full)
inactive: [1] 0.98 | locus YAL021C, strain ccr4, stronger effect = lower value 0.967 | locus YAL026C, strain drs2, stronger effect = lower value 0.969 | locus YAL030W, strain snc1, stronger effect = lower value 0.979 | locus YBL061C, strain skt5, stronger effect = lower value 0.985 | locus YBR009C, strain hhf1, stronger effect = lower value 0.985 | locus YBR021W, strain FUR4, stronger effect = lower value 0.998 | locus YBR023C, strain chs3, stronger effect = lower value 0.99 | locus YBR171W, strain sec66, stronger effect = lower value 0.995 | locus YBR229C, strain ROT2, stronger effect = lower value 0.944 | locus YBR231C, strain swc5, stronger effect = lower value 0.998 | locus YBR279W, strain paf1, stronger effect = lower value 0.996 | locus YCL011C, strain gbp2, stronger effect = lower value 0.988 | locus YCL016C, strain dcc1, stronger effect = lower value 0.989 | locus YCL029C, strain bik1, stronger effect = lower value 0.973 | locus YCL061C, strain MRC1, stronger effect = lower value 0.976 | locus YCL069W, strain vba3, stronger effect = lower value 0.99 | locus YCR088W, strain abp1, stronger effect = lower value 0.98 | locus YDL005C, strain med2, stronger effect = lower value 0.978 | locus YDL035C, strain GPR1, stronger effect = lower value 0.959 | locus YDL040C, strain nat1, stronger effect = lower value 0.99 | locus YDL074C, strain BRE1, stronger effect = lower value 0.954 | locus YDL101C, strain DUN1, stronger effect = lower value 0.987 | locus YDL185W, strain tfp1, stronger effect = lower value 0.954 | locus YDL192W, strain arf1, stronger effect = lower value 0.985 | locus YDR001C, strain nth1, stronger effect = lower value 0.975 | locus YDR069C, strain doa4, stronger effect = lower value 0.977 | locus YDR101C, strain arx1, stronger effect = lower value 0.985 | locus YDR137W, strain rgp1, stronger effect = lower value 0.947 | locus YDR159W, strain sac3, stronger effect = lower value 0.97 | locus YDR162C, strain NBP2, stronger effect = lower value 0.96 | locus YDR195W, strain ref2 0.972 | locus YDR297W, strain sur2, stronger effect = lower value 1.05 | locus YDR318W, strain mcm21, stronger effect = lower value 0.98 | locus YDR334W, strain swr1, stronger effect = lower value 0.972 | locus YDR335W, strain msn5, stronger effect = lower value 0.983 | locus YDR388W, stronger effect = lower value 0.988 | locus YDR392W, strain spt3, stronger effect = lower value 0.993 | locus YDR502C, strain sam2, stronger effect = lower value 0.995 | locus YEL003W, strain gim4, stronger effect = lower value 0.989 | locus YEL037C, strain rad23, stronger effect = lower value 0.985 | locus YEL061C, strain CIN8 (second series), stronger effect = lower value 0.982 | locus YEL061C, strain CIN8, stronger effect = lower value 0.978 | locus YER015W, strain faa2, stronger effect = lower value 0.999 | locus YER016W, strain bim1, stronger effect = lower value 0.985 | locus YER110C, stronger effect = lower value 0.964 | locus YER111C, strain swi4, stronger effect = lower value 0.978 | locus YER155C, strain BEM2 (second series), stronger effect = lower value 0.978 | locus YER155C, strain BEM2, stronger effect = lower value 0.995 | locus YER167W, strain BCK2, stronger effect = lower value 0.978 | locus YFR010W, strain ubp6, stronger effect = lower value 0.964 | locus YGL078C, strain dbp3, stronger effect = lower value 0.97 | locus YGL086W, strain mad1, stronger effect = lower value 0.975 | locus YGL167C, strain pmr1, stronger effect = lower value 0.977 | locus YGL173C, strain kem1, stronger effect = lower value 0.982 | locus YGL227W, strain vid30, stronger effect = lower value 0.99 | locus YGL240W, strain doc1, stronger effect = lower value 1 | locus YGL248W, strain PDE1, stronger effect = lower value 0.971 | locus YGL253W, strain hxk2, stronger effect = lower value 0.98 | locus YGR135W, strain pre9, stronger effect = lower value 1.04 | locus YGR252W, strain gcn5, stronger effect = lower value 1.04 | locus YHR013C, strain ard1, stronger effect = lower value 0.983 | locus YHR027C, strain rpn1, stronger effect = lower value 0.979 | locus YHR030C, strain SLT2, stronger effect = lower value 0.979 and 0.991 | locus YHR079C, strain IRE1 (second series), stronger effect = lower value 0.969 | locus YHR079C, strain IRE1, stronger effect = lower value 0.979 | locus YHR094C, strain hxt1, stronger effect = lower value 0.97 | locus YHR129C, strain ARP1, stronger effect = lower value 0.987 | locus YHR142W, strain chs7, stronger effect = lower value 0.983 | locus YHR200W, strain rpn10, stronger effect = lower value 0.981 | locus YIL066C, strain RNR3, stronger effect = lower value 0.952 | locus YIL073C, strain SPO22, stronger effect = lower value 0.957 | locus YIL125W, strain kgd1, stronger effect = lower value 0.982 | locus YIR030C, strain dcg1, stronger effect = lower value 0.985 | locus YJL092W, strain hpr5, stronger effect = lower value 0.981 | locus YJL095W, strain BCK1 (second series), stronger effect = lower value 0.983 | locus YJL095W, strain BCK1, stronger effect = lower value 1.01 and 0.983 | locus YJL115W, strain asf1, stronger effect = lower value 0.964 | locus YJL129C, strain trk1, stronger effect = lower value 0.965 | locus YJL134W, strain LCB3, stronger effect = lower value 0.97 | locus YJL154C, strain vps35, stronger effect = lower value 0.99 | locus YJL164C, strain tpk1, stronger effect = lower value 0.988 | locus YJL166W, strain qcr8, stronger effect = lower value 0.989 | locus YJL168C, strain set2, stronger effect = lower value 0.991 | locus YJL187C, strain SWE1 (second series), stronger effect = lower value 0.993 | locus YJL187C, strain SWE1, stronger effect = lower value 0.998 | locus YJR066W, strain TOR1, stronger effect = lower value 0.943 | locus YKL009W, strain mrt4, stronger effect = lower value 0.956 | locus YKL068W, stronger effect = lower value 0.979 | locus YKL085W, strain MDH1 (second series), stronger effect = lower value 0.986 | locus YKL085W, strain MDH1, stronger effect = lower value 0.986 | locus YKL160W, strain elf1, stronger effect = lower value 0.992 | locus YKL190W, strain CNB1, stronger effect = lower value 0.98 | locus YKR001C, strain vps1, stronger effect = lower value 0.979 | locus YKR026C, strain gcn3, stronger effect = lower value 0.984 | locus YKR091W, strain srl3, stronger effect = lower value 0.984 | locus YLL001W, strain dnm1, stronger effect = lower value 0.979 | locus YLL026W, stronger effect = lower value 0.982 | locus YLL041C, strain sdh2, stronger effect = lower value 0.978 | locus YLR027C, strain aat2, stronger effect = lower value 1 | locus YLR039C, strain RIC1, stronger effect = lower value 0.902 | locus YLR058C, strain SHM2, stronger effect = lower value 0.961 | locus YLR102C, strain apc9, stronger effect = lower value 0.979 | locus YLR113W, strain HOG1, stronger effect = lower value 1 | locus YLR221C, strain rsa3, stronger effect = lower value 0.992 | locus YLR258W, strain gsy2, stronger effect = lower value 0.981 | locus YLR262C, strain YPT6 (second series), stronger effect = lower value 0.982 | locus YLR262C, strain YPT6, stronger effect = lower value 0.916 | locus YLR268W, strain sec22, stronger effect = lower value 0.997 | locus YLR320W, strain mms22, stronger effect = lower value 0.982 | locus YLR330W, strain CHS5, stronger effect = lower value 0.983 | locus YLR342W, strain FKS1 (second series), stronger effect = lower value 1.02 | locus YLR342W, strain FKS1, stronger effect = lower value 0.99 | locus YLR357W, strain rsc2, stronger effect = lower value 0.977 | locus YLR370C, strain arc18, stronger effect = lower value 0.987 | locus YLR371W, strain rom2, stronger effect = lower value 0.981 | locus YLR384C, strain iki3, stronger effect = lower value 0.983 | locus YLR418C, strain cdc73, stronger effect = lower value 1 | locus YML016C, strain PPZ1, stronger effect = lower value 0.978 | locus YML032C, strain rad52, stronger effect = lower value 0.945 | locus YML120C, strain ndi1, stronger effect = lower value 0.992 | locus YML124C, strain tub3, stronger effect = lower value 0.994 | locus YMR058W, strain fet3, stronger effect = lower value 0.969 | locus YMR078C, strain ctf18, stronger effect = lower value 0.958 | locus YMR125W, strain sto1, stronger effect = lower value 0.973 | locus YMR129W, stronger effect = lower value 0.993 | locus YMR205C, strain PFK2, stronger effect = lower value 0.977 | locus YMR223W, strain ubp8, stronger effect = lower value 1 | locus YMR231W, strain pep5, stronger effect = lower value 0.968 | [2] 1.01 | locus YNL067W, strain RPL9B, stronger effect = lower value 1.01 | locus YNL071W, strain lat1, stronger effect = lower value 0.979 | [3] 0.945 | locus YNL183C, strain NPR1, stronger effect = lower value 0.972 | locus YNL209W, strain ssb2, stronger effect = lower value 0.989 | locus YNL233W, strain BNI4, stronger effect = lower value 1.02 | locus YNL248C, strain rpa49, stronger effect = lower value 0.967 | locus YNL250W, strain rad50, stronger effect = lower value 0.98 | locus YNL271C, strain bni1, stronger effect = lower value 0.976 | locus YNL298W, strain CLA4, stronger effect = lower value 0.962 | locus YNL307C, strain MCK1, stronger effect = lower value 0.978 | locus YNL322C, strain KRE1 (second series), stronger effect = lower value 0.995 | locus YNL322C, strain KRE1, stronger effect = lower value 0.981 | locus YNR049C, strain mso1, stronger effect = lower value 0.976 | locus YNR052C, strain pop2, stronger effect = lower value 0.989 | locus YOL006C, strain TOP1, stronger effect = lower value 0.934 | locus YOL012C, strain htz1 0.856 | locus YOL147C, strain pex11, stronger effect = lower value 0.969 | locus YOR001W, strain rrp6, stronger effect = lower value 0.962 | locus YOR061W, strain CKA2, stronger effect = lower value 0.964 | locus YOR069W, strain VPS5, stronger effect = lower value 0.988 | locus YOR070C, strain gyp1, stronger effect = lower value 0.982 | locus YOR080W, strain dia2, stronger effect = lower value 0.983 | locus YOR083W, strain WHI5, stronger effect = lower value 0.989 | locus YOR106W, strain vam3, stronger effect = lower value 0.99 | locus YOR136W, strain idh2, stronger effect = lower value 0.971 | locus YOR144C, strain elg1, stronger effect = lower value 0.996 | locus YOR184W, strain ser1, stronger effect = lower value 0.948 | locus YOR231W, strain MKK1, stronger effect = lower value 0.984 | locus YOR265W, strain rbl2, stronger effect = lower value 0.986 | locus YOR270C, strain vph1, stronger effect = lower value 0.925 | locus YOR290C, strain snf2, stronger effect = lower value 1 | locus YOR316C, strain cot1, stronger effect = lower value 0.982 | locus YPL051W, strain arl3, stronger effect = lower value 1.03 | locus YPL078C, strain atp4, stronger effect = lower value 0.985 | locus YPL106C, strain sse1, stronger effect = lower value 0.994 | locus YPL240C, strain hsp82, stronger effect = lower value 0.984 | locus YPL256C, strain CLN2, stronger effect = lower value 0.967 | locus YPR119W, strain clb2, stronger effect = lower value 0.99 | locus YPR141C, strain kar3, stronger effect = lower value 0.988 | locus YPR163C, strain tif3, stronger effect = lower value 0.985 | locus YPR167C, strain met16, stronger effect = lower value 0.982 | strain wtn01, stronger effect = lower value 0.967
